In PubChem BioAssay AID1332 (Southern Research Institute, 2008):
In brackets after ≈: the same amount, converted by molar mass. Among all 1,100 compounds or so, about 170 (15%) were called active. The rule behind the calls is not given here. These entries were drawn from the full list.

Experiment: Mycobacterium tuberculosis H37Rv growth inhibition, confirmatory dose response, cytotoxicity (AID 1332);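 for CC50: Vero cells exposed to compounds for 72 hours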;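 for IC50: bacteria incubated 7 days before adding Alamar blue readout reagent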
Details: M. tuberculosis H37Rv growth inhibition; CC50: measured here: Vero cell cytotoxicity; IC50: measured here: IC50 H37Rv replicates

| SMILES | IC50 | outcome | CC50 |
| --- | --- | --- | --- |
| O[C@@H]1[C@@H](O)C=C2CCN3Cc4cc5c(cc4[C@H]1C23)OCO5 (some centres undefined) | > 20 µg/mL | inactive | 0.806 µg/mL (≈ 2.81 µM) |
| CN1CCc2c(c3ccccc3n2Cc2ccccc2)C1 | > 20 µg/mL | inactive | – |
| CC(C)(C)NCC(O)COc1ccccc1C1CCCC1 (centres undefined) | > 20 µg/mL | inactive | – |
| CC(=O)Oc1ccc(C(c2ccc(OC(C)=O)cc2)c2ccccn2)cc1 | > 20 µg/mL | inactive | – |
| CN1C2CCCC1CC(=O)C2 | > 20 µg/mL | inactive | – |
| NC[C@H]1O[C@H](OC2[C@@H](N)C[C@@H](N)[C@H](O)[C@H]2O[C@@H]2O[C@H](CO)[C@@H](O)[C@H]2O)[C@H](N)[C@@H](O)[C@@H]1O (some centres undefined) | > 20 µg/mL | inactive | – |
| COc1ccc(C(=O)c2ccccc2)c(O)c1 | > 20 µg/mL | inactive | – |
| NC(N)=NS(=O)(=O)c1ccc(N)cc1 | > 20 µg/mL | inactive | – |
| NC(=O)c1ccc[n+]([C@@H]2O[C@H](COP(=O)([O-])OP(=O)(O)OC[C@H]3O[C@@H](n4cnc5c(N)ncnc54)[C@H](O)[C@@H]3O)[C@@H](O)[C@H]2O)c1 | > 20 µg/mL | inactive | – |
| CC1(C)S[C@@H]2[C@H](NC(=O)[C@H](N)c3ccccc3)C(=O)N2[C@H]1C(=O)O | > 20 µg/mL | inactive | – |
| CCc1cccc(CC)c1NC(=O)CN(CC(=O)O)CC(=O)O | > 20 µg/mL | inactive | – |
| CC(=O)N(CC(O)CN(C(C)=O)c1c(I)c(C(=O)NCC(O)CO)c(I)c(C(=O)NCC(O)CO)c1I)c1c(I)c(C(=O)NCC(O)CO)c(I)c(C(=O)NCC(O)CO)c1I (centres undefined) | > 20 µg/mL | inactive | – |
| C[C@H]1[C@H]2CC[C@H]3[C@@H]4CC=C5C[C@@H](N(C)C)CC[C@]5(C)[C@H]4CC[C@]23CN1C | > 20 µg/mL | inactive | – |
| CN1C[C@H](C(=O)N[C@]2(C)O[C@@]3(O)[C@@H]4CCCN4C(=O)[C@H](Cc4ccccc4)N3C2=O)CC2c3cccc4[nH]cc(c34)C[C@H]21 (some centres undefined) | > 20 µg/mL | inactive | – |
| CC(=O)N(CC(C)C(=O)O)c1c(I)cc(I)c(N)c1I (centres undefined) | > 20 µg/mL | inactive | – |
| C[C@H](N)[C@H](O)c1cccc(O)c1 | > 20 µg/mL | inactive | – |
| O=C(O)CCC(=O)Nc1ccc(S(=O)(=O)Nc2nccs2)cc1 | > 20 µg/mL | inactive | – |
| CC1(C)S[C@@H]2[C@H](NC(=O)C(C(=O)O)c3ccsc3)C(=O)N2[C@H]1C(=O)O (some centres undefined) | > 20 µg/mL | inactive | – |
| CN1CCC[C@@H]1CCO[C@](C)(c1ccccc1)c1ccc(Cl)cc1 | 10.9 µg/mL (≈ 31.7 µM) | active | > 6 µg/mL |
| CNCCc1ccccn1 | > 20 µg/mL | inactive | – |
| CN(Cc1cnc2nc(N)nc(N)c2n1)c1ccc(C(=O)NC(CCC(=O)O)C(=O)O)cc1 (centres undefined) | > 20 µg/mL | inactive | 0.048 µg/mL (≈ 0.106 µM) |
| O=c1[nH]c(=O)n([C@H]2CC(O)[C@@H](CO)O2)cc1I (some centres undefined) | > 20 µg/mL | inactive | – |
| CC(C(=O)O)c1ccc(N2Cc3ccccc3C2=O)cc1 (centres undefined) | > 20 µg/mL | inactive | – |
| CCCCN(CCCC)CCCOC(=O)c1ccc(N)cc1 | > 20 µg/mL | inactive | – |
| CN(C)[C@@H]1C(=O)C(C(N)=O)=C(O)[C@@]2(O)C(=O)C3=C(O)c4c(O)cccc4[C@@](C)(O)[C@H]3[C@H](O)[C@@H]12 | > 20 µg/mL | inactive | – |
| CC(C)(C)NCC(O)COc1cccc2c1CCC(=O)N2 (centres undefined) | > 20 µg/mL | inactive | – |
| CC1CCc2cc(F)cc3c(=O)c(C(=O)O)cn1c23 (centres undefined) | 9.83 µg/mL (≈ 37.6 µM) | active | – |
| O=C1OC(CN2CCOCC2)CN1/N=C/c1ccc([N+](=O)[O-])o1 (centres undefined) | > 20 µg/mL | inactive | – |
